Assay outcomes as filed in PubChem BioAssay.
hgDAF-12 ag = activates the H. glycines DAF-12 receptor ligand-binding domain. activation, % at 6.8 µM. HEK293 GAL4-hgDAF12 UAS-luciferase reporter, agonist luminescence; normalized to butyrate control. 1.8% of 370,000 active. AID 687014;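 active means activation above a cutoff set at the mean of all screened compounds plus 3 SD, cut at about 10% in these data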;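 further: 0% = DMSO wells and 100% = sodium butyrate wells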
ssDAF12 agonist = activators of S. stercoralis DAF-12 nuclear receptor | 1% of 370,000 active | HEK293 ssDAF-12/GRIP1 lit1-tk-luc reporter, luminescence; % of 3 µM dafachronic acid response | activation, % at 6.8 µM;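 active means activation above the mean over all tested compounds plus 3 SD, cut at about 0.9% in these data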;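 further: 0% = DMSO-only wells and 100% = 3 µM delta7-dafachronic acid wells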
DAX1 inh-1 = blocks DAX1 repression of SF-1 activated StAR promoter | 1.1% of 370,000 active | inhibition, % at 6.8 µM | HEK293T StAR-luciferase reporter, SF-1/DAX-1 repression relief;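 active means inhibition above the mean over all tested compounds plus 3 SD, cut at about 3.6% in these data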;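 further: 0% = DAX-1 cells with DMSO and 100% = cells lacking DAX-1 with DMSO; higher inhibition means more luminescence from relief of DAX-1 repression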
DAX1 inh-2 = NR0B1 (DAX1) inhibition; HEK293 Gal4-DAX1 luciferase reporter, luminescence; inhibition, % at 6.75 µM; 0.99% of 340,000 active;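 active means inhibition above the mean over all tested compounds plus 3 SD, cut at about 4.2% in these data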;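 further: 0% = DAX1-transfected cells with DMSO and 100% = empty-vector control cells with DMSO; inhibition shows as a rise in luminescence from relieved DAX1 repression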
Target sequence (P51843 207-470 limits assumed): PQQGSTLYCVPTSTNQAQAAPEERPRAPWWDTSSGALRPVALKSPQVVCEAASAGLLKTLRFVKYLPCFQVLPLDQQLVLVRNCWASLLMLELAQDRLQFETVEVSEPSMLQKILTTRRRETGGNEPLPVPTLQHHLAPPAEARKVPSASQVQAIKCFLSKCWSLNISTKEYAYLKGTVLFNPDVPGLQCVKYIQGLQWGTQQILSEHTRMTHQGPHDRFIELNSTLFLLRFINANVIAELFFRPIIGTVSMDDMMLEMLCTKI
hcDAF-12 act = H. contortus DAF-12 activation, primary screen; HEK293 hcDAF-12 lit1-tk-luc reporter, luminescence; 0% DMSO, 100% Δ7-dafachronic acid; activation, % at 6.8 µM; 1.4% of 370,000 active; AID 652067;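 active means activation above the mean of all tested compounds plus 3 SD, cut at about 5.5% in these data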;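 further: 100% = response to 3 µM Δ7-dafachronic acid high control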
LXR ag = activates human LXR-beta, counter-screen for hcDAF-12 agonists | shares compounds with hcDAF-12 act | HEK293 Gal4-LXR tk-luc reporter, luminescence, 24 h; normalized: DMSO 0%, positive control 100% | activation, % at 6.8 µM | 3,400 tested, under 10 active | AID 743027;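 active means mean percent activation of the reporter above a cutoff set as the average over tested compounds plus their standard deviation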
hcDAF12 ag = hcDAF-12 agonism, confirmation assay; shares compounds with hcDAF-12 act; activation, % at 6.8 µM; HEK293 hcDAF-12 lit1-tk-luc reporter, luminescence; % of Δ7-dafachronic acid response; 61% of 3,400 active;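 active means mean activation across triplicate tests above the threshold derived from the earlier primary screen, cut at about 5.5% in these data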;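 further: 0% = DMSO only wells and 100% = 3 µM Δ7-dafachronic acid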
* hit, by the source's call; nt = no result shown. Shown are actives, neighbours in structure and some others; about 4.1% of the full set was active somewhere.

SMILES | hgDAF-12 ag | ssDAF12 agonist | DAX1 inh-1 | DAX1 inh-2 | hcDAF-12 act | LXR ag | hcDAF12 ag
Cc1ccc(NC(=O)N2CCc3ccccc3C2)cc1 | 8 | 1 | 1 | 2 | 7.4* | 1 | 6.7*
CCc1cc2c(nc1CC)CCCN2S(=O)(=O)c1c(C)noc1C | 1 | -1 | 0 | nt | 0 | nt | nt
Cc1cccc(NC(=S)Nc2cccc3ccccc23)c1 | 5 | 1.4* | -1 | 1 | 7.2* | 0 | 11*
CCOC(=O)N1N=C(c2ccc(OC)cc2)CC1(O)C(F)(F)F (centres undefined) | 9 | 1.8* | 4.1* | 1 | 7.9* | 1 | 6.4*
CCCCC(=O)c1ccc(O)cc1 | 0 | -1 | 0 | -1 | 2 | nt | nt
COc1ccc(OC)c(C2CC(=O)N3CN(c4ccccc4F)CSC3=C2C#N)c1 (centres undefined) | 1 | -1 | 0 | -1 | 6.8* | 0 | 1
Cc1ccccc1-c1nnc(CS(=O)(=O)c2ccccc2)o1 | 12* | 1.5* | 3 | 1 | 6.8* | 1 | 7.0*
CCc1ccc(-n2nc3cc(C)c(N)cc3n2)cc1 | 14* | 4.1* | 3 | 4 | 16* | 2 | 20*
Cn1c(SCc2cccc(Br)c2)nnc1-c1ccccn1 | -2 | -1 | 0 | -1 | -3 | nt | nt
Cc1cccc(N2C(=O)c3cccc4c(N5CCCCC5)c([N+](=O)[O-])cc(c34)C2=O)c1C | -1 | -1 | 0 | -1 | 2 | nt | nt
Cc1cc2ccccc2nc1-c1ccccc1F | 6 | -1 | -2 | 3 | -2 | nt | nt
Cc1ccc2nc(-c3ccc(SCC(=O)N4CCc5ccccc54)nc3)[nH]c2c1 | 5 | 0 | 1 | 1 | 7.1* | 1 | 6.4*
Cc1ccc2nc(NC(=O)COC(=O)CSc3nc(C)cc(C)n3)sc2c1 | 8 | 0 | 1 | 2 | 9.6* | 0 | 8.7*
Cn1c(=O)c(=O)n(C)c2cc(S(=O)(=O)N3CCN(CCO)CC3)ccc21 | -2 | -1 | 0 | nt | 2 | nt | nt
COc1cccc(C=NNc2nc3ccccc3s2)c1OC | 13* | 0 | 3.6* | 6.8* | 7.6* | 1 | 3
CCCCCCN1CCS(=O)(=O)N(Cc2ccc(Cl)cc2)C(C(=O)OC)C1 (centres undefined) | -2 | -1 | 0 | nt | 0 | nt | nt
c1ccc(CCCCc2ccncc2)cc1 | 2 | -1 | -1 | -1 | -1 | nt | nt
CSc1nsc(NN)n1 | 11* | 0 | 1 | 2 | 7.7* | 0 | 5
Cc1cc2ccccn2c1C(=O)Nc1cccc(Cl)c1 | 6 | 1 | 1 | 2 | 7.0* | 0 | 6.1*
Cc1ccc(NC(=S)NNC(=O)CSc2nc3ccccc3c(=O)n2-c2ccc(Cl)cc2)cc1 | -1 | -1 | -1 | nt | -1 | nt | nt
CN(C)CCCNc1oc(-c2ccccc2)nc1C#N | 0 | -2 | 0 | 1 | -2 | nt | nt
Cc1ccc(O)c(-c2cc(-c3ccccc3F)[nH]n2)c1 | 10 | 0 | 1 | 1 | 11* | 1 | 9.4*
CCNC(=S)NNC(=O)c1cnccn1 | 4 | -1 | -1 | nt | -3 | nt | nt
Cc1ccc(S(=O)(=O)N2C[C@H]3[C@H]4C(=O)N(c5ccccc5)C(=O)[C@H]4CC(=O)[C@H]3[C@@H]2c2ccccc2F)cc1 | -2 | -1 | 0 | nt | 1 | nt | nt
C#CCSc1nnnn1-c1ccc(Br)c(C)c1 | 4 | 0 | 0 | -1 | 10* | 0 | 5
SMILES | hgDAF-12 ag | ssDAF12 agonist | DAX1 inh-1 | DAX1 inh-2 | hcDAF-12 act | LXR ag | hcDAF12 ag
Cc1cccc(NC(=S)NCc2ccccn2)c1 | 1 | -1 | 2 | 0 | -1 | nt | nt
CSCCC(NC(=O)c1ccc(Cl)cc1)C(=O)OCC(=O)Nc1cc(Cl)ccc1C#N (centres undefined) | 1 | 0 | 0 | 0 | 7.5* | 0 | 3
O=C(O)c1ccc(N/N=C/c2cccc3cccnc23)cc1 | 13* | 2.0* | 3 | 1 | 8.1* | 1 | 7.9*
Cc1ccc(NC(=O)Nc2ccccc2)cc1[N+](=O)[O-] | 5 | -2 | 1 | 1 | 7.5* | 0 | 2
Cc1ccccc1-c1nnc(-c2cccs2)o1 | 9 | 1.3* | 1 | 4 | 7.7* | 1 | 8.6*
O=C(N/N=C/c1cc(Br)c(O)c(Br)c1)C1CC1 | 4 | -1 | 0 | -1 | -2 | nt | nt
COc1ccc(CN(C)S(=O)(=O)c2nnc(NC(=O)c3ccccc3OC)s2)cc1OC | 2 | 0 | 1 | 0 | 7.7* | 0 | 4
CCOc1ccc(C(=O)NCCc2ccccc2)cc1 | 7 | 0 | 5.7* | -2 | 6.6* | 1 | 9.2*
O=C(c1ccccc1)c1coc2ccc(O)c(Cl)c12 | 5 | 0 | 1 | 3 | 2 | nt | nt
Cc1oc(-c2ccc(-c3ccccc3)cc2)nc1CN(CCO)C(C)C | 14* | 1.6* | 2 | -2 | 7.2* | 2 | 17*
COc1ccc(N2C(=O)[C@@H]3[C@H](C2=O)[C@H]2C=CC=NN2[C@@H]3C(=O)Nc2ccc(Cl)cc2)cc1 | -1 | 0 | 0 | nt | 6.5* | 0 | 1
CC1=NN(c2ccc(C)cc2)C(=O)/C1=C\c1ccc(Br)s1 | 0 | 0 | 0 | 0 | 9.5* | 0 | 5
O=C(NCCc1cccc(Cl)c1)c1cc([N+](=O)[O-])ccc1Cl | -2 | -2 | -2 | -3 | 6.7* | 0 | 0
CC(C)Cn1c(=O)cc(N2CCN(c3cccc(C(F)(F)F)c3)CC2)[nH]c1=O | 4 | 0 | nt | nt | 0 | nt | nt
COC(=O)Nc1ccc(OCc2ccccc2)cc1 | 6 | -1 | 2 | 2 | 1 | nt | nt
O=C(Nc1cc2c(ccc3ccccc32)oc1=O)C1CCCCC1 | -1 | 0 | 0 | 0 | 7.3* | 0 | 1
C/C(=N/NC(=O)c1ccc(-c2ccccc2)cc1)c1cccc(O)c1 | 1 | -1 | 2 | -1 | 1 | nt | nt
O/C(=C\c1nc2ccccc2[nH]1)c1cccs1 | 12* | 1.0* | 1 | 1 | 8.5* | 0 | 8.1*
COC(=O)c1ccc(Cn2ccc3ccc(-c4ccc5ccn(C(=O)C6CCCCC6)c5c4)cc32)cc1 | 1 | -1 | 0 | nt | -3 | nt | nt
O=c1[nH]c2ccccc2c2nc3ccccn3c12 | 12* | 1.7* | 1 | 2 | 8.1* | 0 | 9.5*
